Measurements from ChEMBL document CHEMBL1961873, “Compounds: GSK PKIS; Assays: Nanosyn kinase panel” (2012).
Values joined by “and” are separate entries in the source; they are usually repeats but may differ in a detail not shown here. Identical values can stand only once.

target: T1, Tyrosine-protein kinase Mer (Homo sapiens) (UniProt Q12866); conditions: at 1 µM;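 also: values are mean inhibition of human MER kinase, from the GSK PKIS profiling panel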
T1 sequence (whole entry): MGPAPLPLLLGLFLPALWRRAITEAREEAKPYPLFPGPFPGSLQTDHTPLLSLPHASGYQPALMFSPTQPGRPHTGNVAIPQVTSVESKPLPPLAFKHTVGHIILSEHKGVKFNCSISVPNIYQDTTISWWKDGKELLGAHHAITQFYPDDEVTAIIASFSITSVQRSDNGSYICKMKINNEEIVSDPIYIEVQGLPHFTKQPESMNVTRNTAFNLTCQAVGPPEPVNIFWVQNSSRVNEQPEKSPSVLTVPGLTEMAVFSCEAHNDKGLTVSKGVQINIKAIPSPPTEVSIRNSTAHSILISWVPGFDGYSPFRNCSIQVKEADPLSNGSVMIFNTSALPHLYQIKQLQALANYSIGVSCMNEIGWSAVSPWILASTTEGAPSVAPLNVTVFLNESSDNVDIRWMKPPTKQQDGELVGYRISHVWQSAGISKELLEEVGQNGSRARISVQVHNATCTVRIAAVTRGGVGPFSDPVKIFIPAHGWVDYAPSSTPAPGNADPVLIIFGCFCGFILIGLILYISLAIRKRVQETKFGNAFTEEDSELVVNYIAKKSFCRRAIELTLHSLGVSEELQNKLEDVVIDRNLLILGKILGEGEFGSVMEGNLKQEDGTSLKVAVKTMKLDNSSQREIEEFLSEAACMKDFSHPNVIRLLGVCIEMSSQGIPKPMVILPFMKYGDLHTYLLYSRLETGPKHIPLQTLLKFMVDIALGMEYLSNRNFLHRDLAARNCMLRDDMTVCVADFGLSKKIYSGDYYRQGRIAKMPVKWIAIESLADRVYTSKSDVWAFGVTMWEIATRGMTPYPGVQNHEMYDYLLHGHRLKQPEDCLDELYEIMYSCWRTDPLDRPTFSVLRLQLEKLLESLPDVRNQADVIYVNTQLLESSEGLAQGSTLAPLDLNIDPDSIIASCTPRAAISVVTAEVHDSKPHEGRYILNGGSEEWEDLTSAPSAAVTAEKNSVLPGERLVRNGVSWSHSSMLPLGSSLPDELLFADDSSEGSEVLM

Going from `CCCNc1cccc(-n2ncc3c(N/N=C/c4ccncc4)ncnc32)c1` to `COc1cccc(-n2ncc3c(N/N=C/c4ccc(C(=O)NCCN(C)C)cc4)ncnc32)c1`, the inhibition rises from 25.6% to 59.3%.

First: Cc1nnc(-c2cccc(-c3ccc(C(=O)NCC4CC4)cc3)c2)o1
Second: Cc1ccc(-c2cc3c(NC(=O)C4CC4)ncnc3o2)cc1
The inhibition of the first is lower: 0.56% for the first, 6.56% for the second.

First: Cc1cc(O)cc(C)c1/C=C/c1cncc(C(=O)OC(C)(C)C)c1
Second: CC1=C(C(=O)Nc2ccc3[nH]nc(C)c3c2)C(c2ccc(C(F)(F)F)cc2)CC(=O)N1 (configuration not stated)
The inhibition of the first is lower: 2.87% for the first, 5.55% for the second.

Compared with `COc1ccc(Nc2ncc(-c3ccccc3)o2)cc1OC`, `CS(=O)(=O)Nc1ccc(-c2cc(-c3ccccc3)cc(C(N)=O)c2N)cc1` is lower in inhibition: 5.18% for the first, -0.18% for the second.

Going from `COC(=O)Nc1nc2ccc(Oc3ccc(NC(=O)Nc4cc(C(F)(F)F)ccc4F)cc3)cc2s1` to `COC(=O)Nc1nc2cc(Oc3ccc(NC(=O)Nc4ccccc4)cc3)ccc2[nH]1`, the inhibition falls from 4.8% to 2.99%.

Compared with `O=C1Nc2ccccc2/C1=C1\CCc2cc(O)ccc21`, `COc1c(C(N)=O)cc(-c2ccc(Cl)cc2)cc1-c1ccc(S(N)(=O)=O)cc1` is lower in inhibition: 8.7% for the first, 6.71% for the second.

Going from `O=C(Nc1n[nH]c2nnc(-c3cccnc3)cc12)C1CC1` to `CCN1CCC(C(=O)Nc2n[nH]c3nnc(-c4cccc(F)c4F)cc23)CC1`, the inhibition rises from 1.8% to 2.84%.

Going from `c1cnn2ncc(-c3ccnc(NCCCN4CCOCC4)n3)c2c1` to `COc1cccc(Nc2nccc(-c3cnn4ncccc34)n2)c1`, the inhibition rises from -0.16% to 12.1%.

First: Cc1c2ccc(N(C)c3ccnc(Nc4cccc(S(N)(=O)=O)c4)n3)cc2nn1C
Second: Fc1ccc(Nc2nccc(-c3c(-c4ccc(C(F)(F)F)cc4)nn4ncccc34)n2)cc1F
The inhibition of the first is higher: 61.9% for the first, 2.81% for the second.

First: CNC(=O)c1sc(-n2cnc3cc(OC)c(OC)cc32)cc1OCc1ccccc1C(F)(F)F
Second: CNC(=O)c1ncccc1Nc1nc(Nc2cc3c(cc2OC)CCCN3C(=O)CN(C)C)nc2[nH]ccc12
The inhibition of the first is lower: 2.64% for the first, 4.5% for the second.

First: c1ccc(-c2n[nH]cc2-c2ccnc(-c3ccc(OCCn4ccnc4)cc3)c2)nc1
Second: CS(=O)(=O)CCNCc1ccoc1-c1ccc2ncnc(Nc3ccc(OCc4ccccc4)cc3)c2c1
The inhibition of the first is lower: 2.68% for the first, 25.2% for the second.

Compared with `CCn1c(-c2nonc2N)nc2cncc(C(=O)NCCNC)c21`, `NC(=O)c1ccc2c(-c3ccnc(NCCCO)n3)c(-c3ccc(F)cc3)nn2c1` is higher in inhibition: 3.22% for the first, 14.2% for the second.

Compared with `CS(=O)(=O)CCNCc1ccc(-c2ccc3ncnc(Nc4ccc(OCc5ccccc5)cc4)c3c2)o1`, `O=C(O[C@H]1CN[C@H](C#Cc2cc3ncnc(Nc4ccc5c(ccn5Cc5cc(F)ccc5F)c4)c3s2)C1)N1CCOCC1` is lower in inhibition: 43.7% for the first, 3.33% for the second.

First: CC1(C)CC(n2cnc(-c3ccc(F)cc3)c2-c2ccnc(N)n2)CC(C)(C)N1
Second: COc1cc(N2CCN(C(C)C)CC2)ccc1Nc1nc(Nc2cccc3ncccc23)c2cc[nH]c2n1
The inhibition of the first is higher: 3.06% for the first, 2.09% for the second.

With `Nc1nonc1-c1nc2cnccc2n1C1CC1` the inhibition was 6.46% and 2.52%.
`Nc1nccc(-c2c(-c3ccc(F)cc3)ncn2C2CCNCC2)n1` was tested, and the inhibition was 2.87% and 1.44%.
`CN1CCC(C(=O)Nc2n[nH]c3nc(-c4ccc(O)cc4)c(Br)cc23)CC1` was tested, and the inhibition was 4.17% and 6.1%.

target: Hepatocyte growth factor receptor (Homo sapiens) (UniProt P08581); conditions: at 0.1 µM;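 also: reported values are means of MET inhibition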
Sequence (P08581 whole entry): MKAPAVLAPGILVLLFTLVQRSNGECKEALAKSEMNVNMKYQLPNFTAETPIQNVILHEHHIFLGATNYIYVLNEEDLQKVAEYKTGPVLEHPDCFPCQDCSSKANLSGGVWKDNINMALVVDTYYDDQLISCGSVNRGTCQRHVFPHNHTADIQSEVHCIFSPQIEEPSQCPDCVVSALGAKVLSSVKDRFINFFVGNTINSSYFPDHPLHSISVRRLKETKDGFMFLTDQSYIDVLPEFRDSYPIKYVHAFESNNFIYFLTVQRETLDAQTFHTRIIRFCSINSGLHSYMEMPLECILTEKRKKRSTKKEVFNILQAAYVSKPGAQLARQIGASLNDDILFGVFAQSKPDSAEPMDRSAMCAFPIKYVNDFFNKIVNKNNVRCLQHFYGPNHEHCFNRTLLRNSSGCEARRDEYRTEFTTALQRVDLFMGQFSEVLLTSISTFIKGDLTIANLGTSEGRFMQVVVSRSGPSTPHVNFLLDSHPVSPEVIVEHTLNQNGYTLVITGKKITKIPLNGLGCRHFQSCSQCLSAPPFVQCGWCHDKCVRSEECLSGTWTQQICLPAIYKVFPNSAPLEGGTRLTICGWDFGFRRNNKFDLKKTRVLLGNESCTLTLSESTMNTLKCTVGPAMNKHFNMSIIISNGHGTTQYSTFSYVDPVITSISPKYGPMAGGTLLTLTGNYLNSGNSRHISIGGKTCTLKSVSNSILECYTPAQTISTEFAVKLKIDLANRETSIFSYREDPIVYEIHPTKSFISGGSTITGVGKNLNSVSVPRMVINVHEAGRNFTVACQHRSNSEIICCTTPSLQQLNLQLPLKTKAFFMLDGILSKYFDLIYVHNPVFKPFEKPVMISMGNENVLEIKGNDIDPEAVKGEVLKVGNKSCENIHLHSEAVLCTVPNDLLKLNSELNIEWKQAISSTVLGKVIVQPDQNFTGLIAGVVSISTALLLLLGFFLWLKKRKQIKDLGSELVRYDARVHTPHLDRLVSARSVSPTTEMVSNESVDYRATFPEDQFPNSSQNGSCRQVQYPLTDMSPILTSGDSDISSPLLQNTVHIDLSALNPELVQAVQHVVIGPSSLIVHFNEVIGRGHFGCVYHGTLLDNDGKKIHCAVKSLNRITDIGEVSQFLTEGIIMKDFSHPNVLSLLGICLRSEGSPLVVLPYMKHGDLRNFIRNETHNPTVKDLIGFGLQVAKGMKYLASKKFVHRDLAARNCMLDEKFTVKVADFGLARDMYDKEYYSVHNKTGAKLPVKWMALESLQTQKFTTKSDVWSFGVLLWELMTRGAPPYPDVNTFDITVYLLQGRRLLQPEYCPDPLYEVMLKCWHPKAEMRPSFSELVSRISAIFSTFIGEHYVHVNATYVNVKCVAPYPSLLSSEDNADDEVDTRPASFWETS

Compared with `CCCNc1cccc(-n2ncc3c(N/N=C/c4ccncc4)ncnc32)c1`, `COc1cccc(-n2ncc3c(N/N=C/c4ccc(C(=O)NCCN(C)C)cc4)ncnc32)c1` is higher in inhibition: 12.6% for the first, 12.9% for the second.

Compared with `Cc1nnc(-c2cccc(-c3ccc(C(=O)NCC4CC4)cc3)c2)o1`, `Cc1ccc(-c2cc3c(NC(=O)C4CC4)ncnc3o2)cc1` is higher in inhibition: 3.78% for the first, 4.71% for the second.

First: Cc1cc(O)cc(C)c1/C=C/c1cncc(C(=O)OC(C)(C)C)c1
Second: CC1=C(C(=O)Nc2ccc3[nH]nc(C)c3c2)C(c2ccc(C(F)(F)F)cc2)CC(=O)N1 (configuration not stated)
The inhibition of the first is higher: 4.92% for the first, 1.4% for the second.

First: COc1ccc(Nc2ncc(-c3ccccc3)o2)cc1OC
Second: CS(=O)(=O)Nc1ccc(-c2cc(-c3ccccc3)cc(C(N)=O)c2N)cc1
The inhibition of the first is higher: 2.78% for the first, -1.07% for the second.

First: COC(=O)Nc1nc2ccc(Oc3ccc(NC(=O)Nc4cc(C(F)(F)F)ccc4F)cc3)cc2s1
Second: COC(=O)Nc1nc2cc(Oc3ccc(NC(=O)Nc4ccccc4)cc3)ccc2[nH]1
The inhibition of the first is higher: 9.69% for the first, 2.87% for the second.

First: O=C1Nc2ccccc2/C1=C1\CCc2cc(O)ccc21
Second: COc1c(C(N)=O)cc(-c2ccc(Cl)cc2)cc1-c1ccc(S(N)(=O)=O)cc1
The inhibition of the first is lower: 6.45% for the first, 10.9% for the second.

First: O=C(Nc1n[nH]c2nnc(-c3cccnc3)cc12)C1CC1
Second: CCN1CCC(C(=O)Nc2n[nH]c3nnc(-c4cccc(F)c4F)cc23)CC1
The inhibition of the first is lower: 3.88% for the first, 4.13% for the second.

Compared with `c1cnn2ncc(-c3ccnc(NCCCN4CCOCC4)n3)c2c1`, `COc1cccc(Nc2nccc(-c3cnn4ncccc34)n2)c1` is higher in inhibition: -0.1% for the first, 3.9% for the second.

Compared with `Cc1c2ccc(N(C)c3ccnc(Nc4cccc(S(N)(=O)=O)c4)n3)cc2nn1C`, `Fc1ccc(Nc2nccc(-c3c(-c4ccc(C(F)(F)F)cc4)nn4ncccc34)n2)cc1F` is lower in inhibition: 10.6% for the first, 4.74% for the second.

Going from `CNC(=O)c1sc(-n2cnc3cc(OC)c(OC)cc32)cc1OCc1ccccc1C(F)(F)F` to `CNC(=O)c1ncccc1Nc1nc(Nc2cc3c(cc2OC)CCCN3C(=O)CN(C)C)nc2[nH]ccc12`, the inhibition rises from 1.53% to 6.6%.

First: c1ccc(-c2n[nH]cc2-c2ccnc(-c3ccc(OCCn4ccnc4)cc3)c2)nc1
Second: CS(=O)(=O)CCNCc1ccoc1-c1ccc2ncnc(Nc3ccc(OCc4ccccc4)cc3)c2c1
The inhibition of the first is higher: 4.9% for the first, 3.02% for the second.

Compared with `CCn1c(-c2nonc2N)nc2cncc(C(=O)NCCNC)c21`, `NC(=O)c1ccc2c(-c3ccnc(NCCCO)n3)c(-c3ccc(F)cc3)nn2c1` is higher in inhibition: 1.82% for the first, 7.18% for the second.

First: CS(=O)(=O)CCNCc1ccc(-c2ccc3ncnc(Nc4ccc(OCc5ccccc5)cc4)c3c2)o1
Second: O=C(O[C@H]1CN[C@H](C#Cc2cc3ncnc(Nc4ccc5c(ccn5Cc5cc(F)ccc5F)c4)c3s2)C1)N1CCOCC1
The inhibition of the first is lower: -0.6% for the first, 7.21% for the second.

Going from `CC1(C)CC(n2cnc(-c3ccc(F)cc3)c2-c2ccnc(N)n2)CC(C)(C)N1` to `COc1cc(N2CCN(C(C)C)CC2)ccc1Nc1nc(Nc2cccc3ncccc23)c2cc[nH]c2n1`, the inhibition rises from -5.05% to -2.89%.

In the case of `Nc1nonc1-c1nc2cnccc2n1C1CC1`, the inhibition is reported as 6.7% and 2.47%.
In the case of `Nc1nccc(-c2c(-c3ccc(F)cc3)ncn2C2CCNCC2)n1`, the inhibition is reported as -2.37% and 2.87%.
In the case of `CN1CCC(C(=O)Nc2n[nH]c3nc(-c4ccc(O)cc4)c(Br)cc23)CC1`, the inhibition is reported as 3.13% and 11.9%.
